In PubChem BioAssay (EPA / NIEHS):
Results filed as inconclusive are left out. Activity calls are given as the source filed them. The calls were made as follows, unless noted: active = hit-call score of the fitted dose curve at least 0.9, where 1 is the maximum; inconclusive = response in the unintended direction; inactive = score below 0.9.

Key:
[1] = TOX21_p53_BLA_p2_viability: Viability Assessment in the Tox21 HCT-116 p53 Agonism Beta-lactamase Assay, Phase 2 (AID 2283591);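 also: actives lower the ATP signal meaning cytotoxicity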
How it was run: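 HCT116 p53-bla cells, 4000/well, dosed after 5 h plating (217-fold dilution of DMSO stocks) and incubated 16 h at 37C. Viability taken as cellular ATP by CellTiter-Glo luminescence after 30 min RT; signal loss marks cytotoxicity.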

[2] = target: Cellular tumor antigen p53 (Homo sapiens) (UniProt P04637); assay: TOX21_p53_BLA_p2_ratio: Tox21 HCT-116 p53 Agonism Beta-lactamase Assay, Ratio, Phase 2 (AID 2283592)
How it was run: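 An inducible beta-lactamase reporter in HCT116 cells signals p53 pathway activation. After 16 h chemical exposure at 37C, cells load CCF4-AM substrate for 2 h at room temperature; activity is the cleaved/uncleaved emission ratio relative to DMSO.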

[3] = target: Cellular tumor antigen p53 (Homo sapiens) (UniProt P04637); assay: TOX21_p53_BLA_p3_ratio: Tox21 HCT-116 p53 Agonism Beta-lactamase Assay, Ratio, Phase 3 (AID 2283596)
How it was run: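 HCT116 p53-bla cells (4000/well) given compound in DMSO (217-fold dilution) after 5 h, incubated 16 h at 37C. CCF4-AM substrate 2 h at room temperature; 460/530 nm emission ratio, gain fitted against DMSO.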

[4] = target: Cellular tumor antigen p53 (Homo sapiens) (UniProt P04637); assay: TOX21_p53_BLA_p5_ratio: Tox21 HCT-116 p53 Agonism Beta-lactamase Assay, Ratio, Phase 5 (AID 2283599)
How it was run: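 HCT-116 p53-bla cells (4000/well) plated 5 h, dosed with compound (217-fold DMSO dilution) for 16 h at 37 C; CCF4-AM substrate 2 h at room temperature. Activity is the 460/530 nm emission ratio (405 nm excitation), fitted in gain-of-signal direction versus DMSO.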

[5] = TOX21_p53_BLA_p5_viability: Viability Assessment in the Tox21 HCT-116 p53 Agonism Beta-lactamase Assay, Phase 5 (AID 2283600)
How it was run: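 Counter-readout for cytotoxicity: ATP-dependent luminescence from CellTiter-Glo, read in the beta-lactamase wells after 30 min at RT, following a 16 h compound exposure at 37C.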

[6] = target: Cellular tumor antigen p53 (Homo sapiens) (UniProt P04637); assay: TOX21_p53_BLA_p4_ratio: Tox21 HCT-116 p53 Agonism Beta-lactamase Assay, Ratio, Phase 4 (AID 2283601)
How it was run: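 HCT-116 p53 beta-lactamase reporter cells (4000/well) preincubated 5 h, then compound (217-fold dilution of DMSO stock) for 16 h at 37C. CCF4-AM substrate added 2 h at room temperature; 460/530 nm emission ratio fitted upward versus DMSO.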

[7] = TOX21_p53_BLA_p4_viability: Viability Assessment in the Tox21 HCT-116 p53 Agonism Beta-lactamase Assay, Phase 4 (AID 2283597);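 also: hits lower the luminescence signal meaning cytotoxicity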
How it was run: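 Compound exposure of HCT116 cells lasts 16 h at 37C, 5% CO2, with DMSO stocks diluted 217-fold. Cellular ATP is then quantified by CellTiter-Glo luminescence after 30 min at room temperature.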

[8] = CCTE_Harrill_HTTr_Viability_MCF7: CCTE's 6-hour Cell Viability Assessment for the High-Throughput Transcriptomics (HTTr) Platform, in MCF-7 cells cultured in DMEM + 10% fetal bovine serum, Harrill Lab (AID 2284010; active = hit-call score of the fitted dose curve at least 0.9, where 1 is the maximum; inactive = score below 0.9)
How it was run: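 Cells were dosed with chemicals in an eight-point dilution series, imaged 6 hours later for propidium iodide uptake, and the endpoint was analyzed by bidirectional fitting against DMSO as negative control.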

[9] = CCTE_Harrill_HTTr_Apoptosis_MCF7: CCTE's 6-hour Apoptosis Assessment for the High-Throughput Transcriptomics (HTTr) Platform, in MCF-7 cells cultured in DMEM + 10% fetal bovine serum, Harrill Lab (AID 2284011; active = hit-call score of the fitted dose curve at least 0.9, where 1 is the maximum; inactive = score below 0.9)
How it was run: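 Cells are dosed with test chemicals at eight concentrations and imaged 6 hours later for caspase-3/7 activity using a green fluorogenic detection reagent. Activity is fitted in both directions against DMSO controls.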

[10] = CCTE_Harrill_HTTr_CellCount_MCF7: CCTE's Cell Proliferation Assessment for the High-Throughput Transcriptomics (HTTr) Platform, Harrill Lab (AID 2284012);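 also: count of Hoechst-stained nuclei per well by high-content imaging in MCF-7 cells; cells exposed to compound for six hours; intended direction is loss of nuclei count meaning fewer cells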
How it was run: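 Chemicals in eight-point dilution series are added to MCF-7 cells for six hours, nuclei are stained with Hoechst and imaged, and per-well nuclei counts are fitted in both directions relative to DMSO controls.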

Chain of Cellular tumor antigen p53 (Homo sapiens) (P04637 whole entry, looked up): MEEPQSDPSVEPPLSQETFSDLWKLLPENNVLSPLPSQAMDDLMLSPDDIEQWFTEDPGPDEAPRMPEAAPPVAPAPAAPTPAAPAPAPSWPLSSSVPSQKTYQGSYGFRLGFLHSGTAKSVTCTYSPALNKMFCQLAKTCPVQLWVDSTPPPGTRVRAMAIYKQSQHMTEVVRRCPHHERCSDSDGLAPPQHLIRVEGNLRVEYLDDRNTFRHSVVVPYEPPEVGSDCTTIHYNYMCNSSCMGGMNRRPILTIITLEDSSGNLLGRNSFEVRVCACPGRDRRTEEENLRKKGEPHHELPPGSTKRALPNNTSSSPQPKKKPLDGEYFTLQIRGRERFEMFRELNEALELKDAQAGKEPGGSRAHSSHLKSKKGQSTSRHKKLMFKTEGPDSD

Compound	outcome [1]	outcome [2]	outcome [3]	outcome [4]	outcome [5]	outcome [6]	outcome [7]	AC50 [4]	outcome [8]	outcome [9]	outcome [10]
CC(C(=O)O)c1ccc2c(c1)[nH]c1ccc(Cl)cc12 (stereo unspecified)	inactive	inactive	inactive	inactive	inactive	inactive					
CC(C)Cn1cnc2c(N)nc3ccccc3c21	inactive	inactive	inactive	inactive							
Cc1cn[nH]c1	inactive	inactive	inactive	inactive	inactive						
CN1C(=O)CC(c2ccccc2)C1=O (stereo unspecified)	inactive	inactive	inactive	inactive	inactive	inactive					
O=C(O)c1cccc(Cl)c1Cl	inactive	inactive	inactive	inactive	inactive	inactive					
CCOc1ccc2nc(N)sc2c1	inactive	inactive	inactive	inactive	inactive						
CNC(=O)OCc1cccc(COC(=O)NC)n1	inactive	inactive	inactive	inactive	inactive						
CC=CC(=O)CC	inactive	inactive	inactive	inactive	inactive						
CC1CCc2cc(F)cc3c(=O)c(C(=O)O)cn1c23 (stereo unspecified)	inactive	inactive	inactive	inactive	inactive	inactive					
CCOC(=O)COc1ccc2c(C)c(CCN(CC)CC)c(=O)oc2c1	inactive	inactive	inactive	inactive	inactive	inactive					
C[C@@H]1O[C@@H](OC[C@H]2O[C@@H](Oc3c(-c4ccc(OCCO)c(OCCO)c4)oc4cc(OCCO)cc(O)c4c3=O)[C@H](O)[C@@H](O)[C@@H]2O)[C@H](O)[C@H](O)[C@H]1O	inactive	inactive	inactive			inactive	inactive				
CCCCC(=O)O[C@H]1CC[C@H]2[C@@H]3CCc4cc(O)ccc4[C@H]3CC[C@]12C	inactive	inactive	inactive			inactive	inactive				
CCCCCC=CCC1CC(=O)OC1=O (stereo unspecified)	inactive	inactive	inactive	inactive	inactive	inactive					
CC1CC(C)C(=O)C1=O (stereo unspecified)	inactive	inactive	inactive	inactive							
C=CCSCC1Nc2cc(Cl)c(S(N)(=O)=O)cc2S(=O)(=O)N1 (stereo unspecified)	inactive	inactive	inactive			inactive		59 pM (active)			
O=C1OCCN1N=Cc1ccc([N+](=O)[O-])o1	inactive	inactive	inactive	inactive	inactive	inactive			inactive	inactive	
N=C(N=C(N)N)N1CCOCC1	inactive	inactive	inactive	inactive	inactive	inactive					

Compound	outcome [1]	outcome [2]	outcome [3]	outcome [4]	outcome [5]	outcome [6]	outcome [7]	AC50 [4]	outcome [8]	outcome [9]	outcome [10]
CC(C)[C@@H](N)C(=O)O	inactive	inactive	inactive	inactive	inactive	inactive					
O=[N+]([O-])c1ccccc1Nc1ccccc1	inactive	inactive	inactive	inactive	inactive	inactive					
C[C@@H]1CN(c2c(F)c(N)c3c(=O)c(C(=O)O)cn(C4CC4)c3c2F)C[C@H](C)N1	inactive	inactive	inactive	inactive	inactive	inactive			inactive	inactive	inactive
NCCCCCC(=O)O	inactive	inactive	inactive	inactive	inactive	inactive					
C[S+](CC[C@H](N)C(=O)O)C[C@H]1O[C@@H](n2cnc3c(N)ncnc32)[C@H](O)[C@@H]1O (stereo partly specified)	inactive	inactive	inactive	inactive	inactive	inactive					
C=CCn1cc[n+](C)c1	inactive	inactive	inactive	inactive	inactive	inactive					
H-RKDVY-OH	inactive	inactive	inactive	inactive	inactive	inactive					
CC(=O)Oc1cccc(C)c1	inactive	inactive	inactive	inactive	inactive	inactive					
C#CCN(C)CCCOc1ccc(Cl)cc1Cl	inactive	inactive	inactive	inactive	inactive	inactive					
NCCO/C=C/[C@H](N)C(=O)O	inactive	inactive	inactive	inactive	inactive	inactive					
OCCN1CCN(CCO)CC1	inactive	inactive	inactive	inactive	inactive	inactive					
CN(C)CCn1nnnc1SCC1=C(C(=O)O)N2C(=O)[C@@H](NC(=O)Cc3csc(N)n3)[C@H]2SC1	inactive	inactive	inactive	inactive	inactive	inactive					
c1coc(Cn2cccc2)c1	inactive	inactive	inactive	inactive	inactive	inactive					
CCN(CC)c1cccc(O)c1	inactive	inactive	inactive	inactive	inactive	inactive					
O=C(O)C(Cc1cc(I)c(O)c(I)c1)c1ccccc1 (stereo unspecified)	inactive	inactive	inactive	inactive		inactive					
CC1CCC(NC(=O)N(CCCl)N=O)CC1 (stereo unspecified)	inactive	inactive	inactive	inactive	inactive	inactive					
